{"source": "PubChem BioAssay AID1346378", "about": "(National Center for Advancing Translational Sciences (NCATS), 2018)", "note": "Where “and” joins values, the source holds several entries; their conditions need not be identical. Equal values may be shown once. Out of some 420,000 compounds screened, about 540 (0.13%) were called active. Cut-off read from the data, not from the text of the source: active = activity change below about -50%; inconclusive = mostly about -30% to -49%; inactive = weaker than that. Only a selection was taken, and actives are over-represented in it overall. The source holds several records for some structures; these can differ, active in one and inactive in another.", "data": [{"target": "Phosphatidylinositol 4-kinase type 2-alpha (Homo sapiens) (UniProt Q9BTU6)", "sequence (Q9BTU6 whole entry, looked up)": "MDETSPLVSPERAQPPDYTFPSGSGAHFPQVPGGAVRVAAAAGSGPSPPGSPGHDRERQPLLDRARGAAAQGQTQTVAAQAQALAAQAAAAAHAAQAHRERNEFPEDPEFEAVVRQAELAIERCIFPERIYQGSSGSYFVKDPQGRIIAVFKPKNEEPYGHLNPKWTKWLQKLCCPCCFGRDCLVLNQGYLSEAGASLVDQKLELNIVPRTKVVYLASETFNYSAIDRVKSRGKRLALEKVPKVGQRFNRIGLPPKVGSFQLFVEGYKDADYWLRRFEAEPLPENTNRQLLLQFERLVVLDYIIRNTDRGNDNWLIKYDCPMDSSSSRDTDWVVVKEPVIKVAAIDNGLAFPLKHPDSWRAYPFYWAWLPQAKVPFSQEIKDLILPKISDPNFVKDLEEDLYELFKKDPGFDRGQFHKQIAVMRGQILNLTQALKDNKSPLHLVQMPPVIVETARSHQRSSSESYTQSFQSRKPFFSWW", "assay": "qHTS for small molecular inhibitors of PI4K2A;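 note: -100% = wells without enzyme as full effect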", "conditions": "purified PI4K2A, ADP-Glo luminescence, 1 h; at 76.9 µM, stronger effect = lower value", "description": "The phosphatidylinositol 4-phosphate (PI4P) is emerging as a key regulator of lipid transfer in ER-membrane contact sites. The four different phosphatidylinositol 4-kinase (PI4K) enzymes generate PI4P in different membrane compartments supporting distinct cellular processes many of which are crucial for the maintenance of cellular integrity but also hijacked by intracellular pathogens. The goal of this screening project is to search for small molecular inhibitors of PI4K2A based on a high throughput screening strategy.The ADP-Glo assay was used as a starting point to develop a miniaturized version for HTS applications. To implement the HTS screen, the PI4K ADP-Glotrade mark Kinase assay (Promega, V9102) was miniaturized for the 1536-well format used at NCGC.\nFor the robotic screening, the ADP-Glo assay using the ADP-Glotrade mark Kinase Assay kit from Promega was miniaturized and optimized on 1536-well white solid bottom plates (Greiner Bio-one). The substrate, 1.2 mM PI, prepared in the assay buffer (40mM Tris pH7.5, 20mM MgCl2, 1mM EGTA, 0.4% Triton X-100, 0.5mM DTT, 0.5mg/ml BSA) and PI4K2A enzyme, diluted also in the assay buffer to 4ug/mL, were dispensed onto the plates in equal volumes (1microl/well), pinned with 23 nL/well tested compounds or control followed by dispensation of 1microl/well 300microM ATP. The plates were incubated for one hour. Then, 2 µL/well of ADP-Glo reagent was added and incubated for 40 minutes. Next, 4microL/well of Kinase Detection Buffer was added to the plates and incubated for additional 40 minutes. All incubation steps were performed at ambient temperature. The resulting luminescence signal was measured on Viewlux plate reader (PerkinElmer). Adenosine, a partial non-specific inhibitor, was used as a positive control at 100microM final concentration to assess the assay's quality and plate-to-plate reproducibility. We also used \"no enzyme\" control to gauge the assay's maximal potential inhibition (IC100).", "values": [{"smiles": "COC(=O)c1cc(Cl)c(NC(C)=O)cc1OC", "activity change, negative = inhibition": "-2.22% (inactive)"}, {"smiles": "CCC(=O)N1CCc2cc(S(=O)(=O)NC(C(=O)NCCc3ccc(C)cc3)C(C)C)ccc21", "note": "(centres undefined)", "activity change, negative = inhibition": "-3.91% (inactive)"}, {"smiles": "CCNC(=O)c1cnn(-c2ccccc2)c1-c1ccccc1", "activity change, negative = inhibition": "2.38% (inactive)"}, {"smiles": "CCC(C)NC(=O)Cn1c(=O)n(-c2ccc(Cl)cc2)c(=O)c2c3c(sc21)CCCC3", "note": "(centres undefined)", "activity change, negative = inhibition": "-10.3% (inactive)"}, {"smiles": "COc1cccc(C(=O)Nc2ccc3oc(-c4ccc5ccccc5c4)nc3c2)c1", "activity change, negative = inhibition": "-2.82% (inactive)"}, {"smiles": "CCOC(=O)c1ccc(N2C(=O)c3[nH]nc(-c4ccccc4)c3C2c2ccc(C(C)C)cc2)cc1", "note": "(centres undefined)", "activity change, negative = inhibition": "4.25% (inactive)"}, {"smiles": "Cn1c(-c2ccco2)nc2cc3ccccc3cc21", "activity change, negative = inhibition": "-59.4% (active)"}, {"smiles": "CC(=O)/C(C)=N/O", "activity change, negative = inhibition": "-0.649% (inactive)"}, {"smiles": "CCc1ccc2ncc3c(-c4ccc(C)cc4)nn(CC(=O)NCc4ccccc4)c3c2c1", "activity change, negative = inhibition": "8.2% (inactive)"}, {"smiles": "O=S(=O)(NCCc1nnc2ccc(SCc3ccc(Cl)cc3Cl)nn12)c1ccccc1", "activity change, negative = inhibition": "1.68% (inactive)"}, {"smiles": "N#Cc1c(N2CCCCC2)nc(N)c2c(N)nc(SCC(=O)O)cc12", "activity change, negative = inhibition": "-59.8% (active)"}, {"smiles": "CC(=O)c1ccc(NC(=O)COc2ccccc2-c2nc(-c3ccccc3)no2)cc1", "activity change, negative = inhibition": "-0.609% (inactive)"}, {"smiles": "O=C(c1ccc2c(c1)N(Cc1ccccc1)C(=O)c1ccccc1S2(=O)=O)N1CCC(Cc2ccccc2)CC1", "activity change, negative = inhibition": "-3.09% (inactive)"}, {"smiles": "COc1cccc(C(=O)NC(=O)Nc2ccc(-c3cc(C(F)(F)F)nn3-c3ccccc3)cc2)c1", "activity change, negative = inhibition": "-3.82% (inactive)"}, {"smiles": "Cc1ccc(S(=O)(=O)c2cn(Cc3ccccc3)c3cc(N4CCCC4)c(F)cc3c2=O)c(C)c1", "activity change, negative = inhibition": "2.36% (inactive)"}, {"smiles": "CC(C)(C)c1ccc(C(=O)NCC(c2ccc(Cl)cc2)N2CCOCC2)cc1", "note": "(centres undefined)", "activity change, negative = inhibition": "1.67% (inactive)"}, {"smiles": "Cc1ccc(-c2cn3c(n2)sc2cc(C(=O)NCCCc4ccccc4)ccc23)cc1", "activity change, negative = inhibition": "-1.39% (inactive)"}, {"smiles": "Cc1ccccc1NC(=O)c1cc2c([nH]c1=O)CC(C)(C)CC2=O", "activity change, negative = inhibition": "-0.508% (inactive)"}, {"smiles": "COC(=O)c1cc(NC(=O)CCS(=O)(=O)c2cc(Br)cc3c2N(C(=O)C2CC2)CC3)cc(C(=O)OC)c1", "activity change, negative = inhibition": "1.45% (inactive)"}, {"smiles": "CCOc1cc(-c2nnc(SCC(=O)NC3CCCC3)nc2-c2ccc(OC)c(OCC)c2)ccc1OC", "activity change, negative = inhibition": "1.43% (inactive)"}, {"smiles": "CC(=O)c1c(C)n(S(=O)(=O)c2ccc(Cl)cc2)c2ccc(NS(=O)(=O)c3ccc(Cl)cc3)cc12", "activity change, negative = inhibition": "2.95% (inactive)"}, {"smiles": "Cc1cc(C)cc(-n2ccnc2SCC(=O)Nc2nc3ccccc3s2)c1", "activity change, negative = inhibition": "-3.54% (inactive)"}, {"smiles": "CCCCOc1ccc(CNC(=O)c2ccc3c(c2)N(C)C(=O)C2CCCCN32)cc1", "note": "(centres undefined)", "activity change, negative = inhibition": "1.06% (inactive)"}, {"smiles": "CCCCCn1c(=O)[nH]c2cc(C(=O)NCCN(C)CCCC)ccc2c1=O", "activity change, negative = inhibition": "3.6% (inactive)"}, {"smiles": "CC(C)c1ccc(C2CC(=O)N3CN(C4CCCCC4)CSC3=C2C#N)cc1", "note": "(centres undefined)", "activity change, negative = inhibition": "-15.6% (inactive)"}, {"smiles": "COCCCN1CCC(NC(=O)c2cc(Cl)c(N)c3c2OCC3)CC1", "activity change, negative = inhibition": "-0.718% (inactive)"}, {"smiles": "CCc1ccccc1NC(=O)Cc1ccc(NC(=O)N2CCCCc3ccccc32)cc1", "activity change, negative = inhibition": "-0.392% (inactive)"}, {"smiles": "COc1ccc(/C=C/c2nc(C#N)c(NCc3ccc(F)cc3)o2)cc1OC", "activity change, negative = inhibition": "3.37% (inactive)"}, {"smiles": "Cc1cc(C)c(NC(=O)CN2C(=O)c3cccnc3Oc3ccc(Cl)cc32)c(C)c1", "activity change, negative = inhibition": "-3.1% (inactive)"}, {"smiles": "O=C(Oc1ccc(-c2nc(-c3ccccn3)no2)cc1)c1ccccc1", "activity change, negative = inhibition": "-59.2% (active)"}, {"smiles": "O=C1Cc2cc(S(=O)(=O)Nc3ccc(OC(F)(F)F)cc3)cc3c2N1CCC3", "activity change, negative = inhibition": "-2.44% (inactive)"}, {"smiles": "CCC(=O)Nc1ccc2nc(SCC(=O)N3CCc4ccccc43)sc2c1", "activity change, negative = inhibition": "-5.07% (inactive)"}, {"smiles": "CCN(C(=O)Cn1cc(S(=O)(=O)N2CCN(c3ccccc3F)CC2)c2ccccc2c1=O)c1ccc(C)c(C)c1", "activity change, negative = inhibition": "-1.44% (inactive)"}, {"smiles": "Cn1c(=O)c2c(-c3ccccc3Br)n(Cc3ccccc3)cc2n(C)c1=O", "activity change, negative = inhibition": "-1.93% (inactive)"}, {"smiles": "CCCCC12CN3CC(C)(CN(C1)C3c1ccc(O)c(OC)c1)C2=O", "note": "(centres undefined)", "activity change, negative = inhibition": "0.484% (inactive)"}, {"smiles": "O=C(Nc1ccc(C(=O)O)c(O)c1)c1ccccc1", "activity change, negative = inhibition": "-14.9% (inactive) and -50.4% (active)"}, {"smiles": "CCc1ccc(/C=N/NC(=O)c2nnn(-c3nonc3N)c2CN2CCc3ccccc32)cc1", "activity change, negative = inhibition": "2.23% (inactive)"}, {"smiles": "CCC(C)Cn1c(O)cc2nn(-c3nc4ccccc4s3)c(=O)c-2c1C", "note": "(centres undefined)", "activity change, negative = inhibition": "-52% (active)"}, {"smiles": "O=C1CCCc2cc(S(=O)(=O)N3CCCC(C(=O)NCc4ccccc4)C3)ccc2N1", "note": "(centres undefined)", "activity change, negative = inhibition": "-5.19% (inactive)"}, {"smiles": "CCOC(=O)c1c(C)[nH]c(C)c1S(=O)(=O)NCC(=O)NCc1cccc(C)c1", "activity change, negative = inhibition": "-4.08% (inactive)"}, {"smiles": "CCOc1ccccc1NC(=O)CN1CCN(S(=O)(=O)c2ccc(Br)cc2)CC1", "activity change, negative = inhibition": "-3.13% (inactive)"}, {"smiles": "COc1ccc(-c2cc(C(=O)NC(Cc3c[nH]c4ccccc34)C(=O)O)c(C)o2)cc1OC", "note": "(centres undefined)", "activity change, negative = inhibition": "-4.82% (inactive)"}, {"smiles": "CCOc1ccc(NC(=O)Cn2cc(C(=O)c3ccc(C)cc3)c(=O)c3cc4c(cc32)OCCO4)cc1", "activity change, negative = inhibition": "-5.72% (inactive)"}, {"smiles": "COc1cc(C(=O)N2CCN(c3ccc(Nc4ccc(C)cc4)nn3)CC2)cc(OC)c1OC", "activity change, negative = inhibition": "1.58% (inactive)"}]}]}
